Results on 34 targets are retold here after the supplement of paper PMC10849652.

The full data set covers some 7,900 targets. This sample favours those with a hit. About 0.6% of all pairs of compound and target were hits. Values without a mark were called inactive.

UniProt Q8N108, sequence (Q8N108 whole entry, looked up): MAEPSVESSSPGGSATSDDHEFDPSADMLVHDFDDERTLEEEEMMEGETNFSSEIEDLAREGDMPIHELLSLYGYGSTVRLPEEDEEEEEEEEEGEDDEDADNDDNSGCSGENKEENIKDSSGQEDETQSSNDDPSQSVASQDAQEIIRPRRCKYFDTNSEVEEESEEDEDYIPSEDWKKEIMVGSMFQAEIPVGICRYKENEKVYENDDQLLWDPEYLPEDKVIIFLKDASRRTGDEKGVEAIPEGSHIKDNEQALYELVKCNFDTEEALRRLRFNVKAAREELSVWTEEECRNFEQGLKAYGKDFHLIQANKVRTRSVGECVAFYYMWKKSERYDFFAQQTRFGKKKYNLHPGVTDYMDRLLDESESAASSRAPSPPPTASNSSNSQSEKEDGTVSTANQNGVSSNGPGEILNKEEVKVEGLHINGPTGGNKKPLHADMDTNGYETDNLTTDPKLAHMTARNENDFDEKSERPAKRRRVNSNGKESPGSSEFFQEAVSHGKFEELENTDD
UniProt Q8WV07, sequence (Q8WV07 whole entry, looked up): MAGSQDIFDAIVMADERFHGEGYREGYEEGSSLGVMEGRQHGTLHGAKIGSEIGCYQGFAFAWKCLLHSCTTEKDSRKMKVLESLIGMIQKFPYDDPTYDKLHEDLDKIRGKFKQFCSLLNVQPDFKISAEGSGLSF
UniProt P27816, sequence (P27816 whole entry, looked up): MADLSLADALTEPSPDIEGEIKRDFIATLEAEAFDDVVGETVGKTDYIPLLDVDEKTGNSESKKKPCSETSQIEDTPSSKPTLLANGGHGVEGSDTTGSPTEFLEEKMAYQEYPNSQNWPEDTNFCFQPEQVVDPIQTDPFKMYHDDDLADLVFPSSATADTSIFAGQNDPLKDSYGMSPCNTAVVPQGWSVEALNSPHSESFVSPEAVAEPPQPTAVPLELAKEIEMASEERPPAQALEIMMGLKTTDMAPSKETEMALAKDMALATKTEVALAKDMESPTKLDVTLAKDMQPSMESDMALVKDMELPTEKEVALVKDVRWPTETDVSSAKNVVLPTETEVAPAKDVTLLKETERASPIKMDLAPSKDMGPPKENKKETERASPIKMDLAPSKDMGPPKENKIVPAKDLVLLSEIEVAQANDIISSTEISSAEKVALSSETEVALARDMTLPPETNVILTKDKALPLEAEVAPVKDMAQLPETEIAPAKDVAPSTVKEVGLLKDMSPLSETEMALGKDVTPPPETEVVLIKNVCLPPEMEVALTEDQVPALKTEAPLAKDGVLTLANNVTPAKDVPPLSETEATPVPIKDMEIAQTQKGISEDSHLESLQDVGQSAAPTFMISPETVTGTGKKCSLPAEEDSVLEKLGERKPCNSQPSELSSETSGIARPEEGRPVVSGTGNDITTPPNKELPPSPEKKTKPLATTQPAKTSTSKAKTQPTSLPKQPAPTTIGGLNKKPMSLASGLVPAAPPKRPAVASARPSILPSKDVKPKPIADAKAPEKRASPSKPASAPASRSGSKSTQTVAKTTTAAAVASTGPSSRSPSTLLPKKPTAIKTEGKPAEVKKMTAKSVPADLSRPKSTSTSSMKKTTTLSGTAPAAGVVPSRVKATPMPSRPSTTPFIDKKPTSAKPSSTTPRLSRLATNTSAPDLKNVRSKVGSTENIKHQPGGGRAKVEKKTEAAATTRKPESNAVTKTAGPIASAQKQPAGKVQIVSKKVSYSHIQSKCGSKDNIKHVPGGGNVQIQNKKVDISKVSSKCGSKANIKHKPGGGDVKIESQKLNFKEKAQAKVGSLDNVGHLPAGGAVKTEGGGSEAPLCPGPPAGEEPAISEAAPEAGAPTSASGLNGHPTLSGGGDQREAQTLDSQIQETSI
UniProt P02545, sequence (P02545 whole entry, looked up): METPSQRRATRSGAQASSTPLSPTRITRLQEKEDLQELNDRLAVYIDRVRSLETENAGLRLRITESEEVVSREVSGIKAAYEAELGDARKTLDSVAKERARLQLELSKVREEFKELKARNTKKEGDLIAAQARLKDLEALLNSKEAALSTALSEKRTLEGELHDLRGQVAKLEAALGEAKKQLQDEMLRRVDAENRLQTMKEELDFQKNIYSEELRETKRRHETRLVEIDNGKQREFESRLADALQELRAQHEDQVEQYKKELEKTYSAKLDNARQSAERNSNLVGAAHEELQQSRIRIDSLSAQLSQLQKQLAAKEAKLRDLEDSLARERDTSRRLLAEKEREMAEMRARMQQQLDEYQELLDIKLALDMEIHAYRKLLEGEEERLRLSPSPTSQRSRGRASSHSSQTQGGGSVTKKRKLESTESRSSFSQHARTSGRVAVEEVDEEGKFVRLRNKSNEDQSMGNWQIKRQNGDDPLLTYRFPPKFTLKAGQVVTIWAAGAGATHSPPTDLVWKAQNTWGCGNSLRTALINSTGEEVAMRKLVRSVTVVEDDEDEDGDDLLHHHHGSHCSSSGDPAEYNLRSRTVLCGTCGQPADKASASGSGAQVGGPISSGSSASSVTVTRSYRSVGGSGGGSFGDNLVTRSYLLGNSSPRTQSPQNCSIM
UniProt Q07820, sequence (Q07820 whole entry, looked up): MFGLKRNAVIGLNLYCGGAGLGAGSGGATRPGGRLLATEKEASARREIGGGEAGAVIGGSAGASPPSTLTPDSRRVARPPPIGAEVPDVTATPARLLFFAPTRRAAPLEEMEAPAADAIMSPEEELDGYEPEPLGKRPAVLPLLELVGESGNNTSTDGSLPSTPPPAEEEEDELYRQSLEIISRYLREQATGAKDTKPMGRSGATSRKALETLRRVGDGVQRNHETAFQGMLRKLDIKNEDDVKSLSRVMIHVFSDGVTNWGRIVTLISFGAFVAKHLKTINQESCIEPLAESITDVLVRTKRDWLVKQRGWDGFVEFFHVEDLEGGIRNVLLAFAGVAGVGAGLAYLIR
UniProt P33947, sequence (P33947 whole entry, looked up): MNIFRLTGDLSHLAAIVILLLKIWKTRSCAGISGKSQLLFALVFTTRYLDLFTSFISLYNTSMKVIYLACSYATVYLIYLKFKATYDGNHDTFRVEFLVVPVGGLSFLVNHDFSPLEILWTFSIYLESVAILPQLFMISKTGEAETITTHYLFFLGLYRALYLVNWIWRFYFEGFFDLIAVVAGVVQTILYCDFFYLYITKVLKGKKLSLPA
UniProt P22692, sequence (P22692 whole entry, looked up): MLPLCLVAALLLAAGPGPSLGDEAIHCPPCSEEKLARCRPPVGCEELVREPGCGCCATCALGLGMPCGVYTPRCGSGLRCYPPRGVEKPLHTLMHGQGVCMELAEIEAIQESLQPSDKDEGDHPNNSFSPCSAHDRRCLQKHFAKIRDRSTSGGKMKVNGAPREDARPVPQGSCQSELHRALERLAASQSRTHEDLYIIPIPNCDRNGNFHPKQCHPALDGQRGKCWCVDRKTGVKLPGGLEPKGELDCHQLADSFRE
UniProt Q13422, sequence (Q13422 whole entry, looked up): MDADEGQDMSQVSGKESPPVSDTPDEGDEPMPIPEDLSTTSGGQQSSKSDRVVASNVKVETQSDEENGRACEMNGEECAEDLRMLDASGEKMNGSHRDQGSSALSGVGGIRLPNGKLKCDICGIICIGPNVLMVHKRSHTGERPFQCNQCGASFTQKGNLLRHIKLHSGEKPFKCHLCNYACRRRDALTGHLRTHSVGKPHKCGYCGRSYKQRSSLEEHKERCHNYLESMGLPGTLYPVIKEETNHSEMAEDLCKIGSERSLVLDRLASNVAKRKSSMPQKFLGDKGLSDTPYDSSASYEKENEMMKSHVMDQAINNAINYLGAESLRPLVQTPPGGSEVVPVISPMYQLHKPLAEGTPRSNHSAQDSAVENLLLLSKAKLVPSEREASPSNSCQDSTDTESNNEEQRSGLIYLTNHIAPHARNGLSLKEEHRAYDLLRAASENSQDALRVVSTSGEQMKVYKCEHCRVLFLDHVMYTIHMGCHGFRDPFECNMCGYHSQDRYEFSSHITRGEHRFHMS
UniProt O43766, sequence (O43766 whole entry, looked up): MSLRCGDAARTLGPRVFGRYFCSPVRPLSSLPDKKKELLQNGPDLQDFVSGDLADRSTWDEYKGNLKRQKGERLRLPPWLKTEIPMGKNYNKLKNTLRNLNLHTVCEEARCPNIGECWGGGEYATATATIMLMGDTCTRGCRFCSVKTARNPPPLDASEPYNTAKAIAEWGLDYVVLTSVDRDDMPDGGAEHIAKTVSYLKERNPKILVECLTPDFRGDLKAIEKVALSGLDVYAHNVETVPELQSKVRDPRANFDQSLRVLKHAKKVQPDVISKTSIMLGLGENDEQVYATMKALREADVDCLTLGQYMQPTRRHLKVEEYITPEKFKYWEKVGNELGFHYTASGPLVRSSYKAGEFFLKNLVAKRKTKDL
UniProt Q96GA3, sequence (Q96GA3 whole entry, looked up): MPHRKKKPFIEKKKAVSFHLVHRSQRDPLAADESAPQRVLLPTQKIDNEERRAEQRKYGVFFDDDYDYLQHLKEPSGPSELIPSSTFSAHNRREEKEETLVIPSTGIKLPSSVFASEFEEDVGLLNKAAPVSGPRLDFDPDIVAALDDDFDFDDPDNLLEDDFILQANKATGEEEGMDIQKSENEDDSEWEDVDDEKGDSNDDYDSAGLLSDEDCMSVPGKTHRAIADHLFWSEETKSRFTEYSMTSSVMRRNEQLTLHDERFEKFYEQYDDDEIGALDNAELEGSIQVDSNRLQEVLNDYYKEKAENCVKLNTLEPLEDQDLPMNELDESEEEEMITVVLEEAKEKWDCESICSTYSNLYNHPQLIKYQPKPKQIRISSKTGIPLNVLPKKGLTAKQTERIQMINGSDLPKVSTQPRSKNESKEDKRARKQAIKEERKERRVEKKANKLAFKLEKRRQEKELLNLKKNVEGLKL
UniProt A4D2B0, sequence (A4D2B0 whole entry, looked up): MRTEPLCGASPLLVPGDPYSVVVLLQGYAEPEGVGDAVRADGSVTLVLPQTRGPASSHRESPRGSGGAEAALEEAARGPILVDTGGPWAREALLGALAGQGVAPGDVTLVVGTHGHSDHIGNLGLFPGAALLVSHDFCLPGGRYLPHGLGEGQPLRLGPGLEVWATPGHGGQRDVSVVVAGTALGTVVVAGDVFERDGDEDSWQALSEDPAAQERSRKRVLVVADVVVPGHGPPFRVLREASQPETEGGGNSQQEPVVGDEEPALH

Compound in this experiment: c1cn2cc(-c3ccc4cn[nH]c4c3)nc(Nc3ccc(N4CCOCC4)cc3)c2n1 [entospletinib]
The experiment is described as follows: log2 fold change, soluble protein after heating vs DMSO (PISA); higher = thermal stabilisation; K562 cells, 10 uM, 30 min; active = over 0.2 and 3.5 SD of the protein, either way, in both replicates (recomputed). An outline of the steps:
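Thermal stability values are relative to control samples and come from duplicates. They are expressed as log2 fold changes. For measurement, K562 cells (2×10^6 cells/mL) received 10 μM compound for 30 min, and aliquots were heated for 3 min over 48°C-58°C, pooled, and extracted at 4°C in PBS with 0.5% NP-40. Soluble protein, the supernatant after 21,000xg for 90 min, was quantified by TMTpro 16plex LC-MS/MS with equalised channel sums.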
On to LIAS (UniProt O43766), for which the log2 fold change was 0.113.
LEO1 (UniProt Q8WVC0): the log2 fold change is -0.094.
To MIEF1 (UniProt L0R8F8) belongs 0.023.
Take LMNA (UniProt P02545): the log2 fold change is -0.025.
On to MAPK14 isoform 2 (UniProt Q16539), for which the log2 fold change is -0.032.
Regarding MAN2B2 (UniProt Q9Y2E5), the log2 fold change was 0.004.
Take MCM10 (UniProt Q7L590): the log2 fold change was -0.04.
Regarding KTN1 (UniProt Q86UP2), the log2 fold change was -0.043.
With MIER1 isoform 12 (UniProt Q8N108), the log2 fold change is -0.002.
To MAP4 (UniProt P27816) belongs -0.017; to LTV1 (UniProt Q96GA3), 0.09; to MFGE8 (UniProt Q08431), 0.065.
As for MBLAC1 (UniProt A4D2B0), the log2 fold change is 0.083.
To MFN2 (UniProt O95140) belongs -0.004; to MAP3K20 (UniProt Q9NYL2), -0.007.
Take KDELR2 (UniProt P33947): the log2 fold change was 0.101.
On to KXD1 (UniProt Q9BQD3), for which the log2 fold change was 0.016.
As for LAMP2 (UniProt P13473), the log2 fold change is 0.023.
As for MASTL (UniProt Q96GX5), the log2 fold change is -0.014.
For the target KCTD10 (UniProt Q9H3F6), the log2 fold change was 0.047.
To MED16 (UniProt Q9Y2X0) belongs 0.014; to MAST4 (UniProt O15021), -0.052; to LARP4 isoform 4 (UniProt Q71RC2), 0.095.
Take MARCKS (UniProt P29966): the log2 fold change is 0.004.
To IGFBP4 (UniProt P22692) belongs 0.147; to MGST1 (UniProt P10620), 0.051; to LARP1 (UniProt Q6PKG0), 0.028.
Take IPO13 (UniProt O94829): the log2 fold change was 0.106.
As for MCL1 (UniProt Q07820), the log2 fold change was 0.081.
With LYN (UniProt P07948), the log2 fold change is -0.024.
With MDC1 (UniProt Q14676), the log2 fold change was -0.054.
As to LGALS8 isoform 2 (UniProt O00214), the log2 fold change is 0.101.
Take LTO1 (UniProt Q8WV07): the log2 fold change was -0.047.
For the target IKZF1 (UniProt Q13422), the log2 fold change was 0.042.
